# Results taken from PubChem BioAssay (Tox21).
# Records with an inconclusive call do not appear. Calls of active or inactive are those of the source. Unless noted, the call rests on the fitted dose curve; in most records, active means well fitted cell-killing curve with a large enough effect in the repeat runs; inconclusive means weak or mixed curves, or effect the other way; inactive means no such curve, though single readings can be large or run the other way.
# Experiment: qHTS assay to identify small molecule antagonists of the vitamin D receptor (VDR) signaling pathway - cell viability counter screen (AID 743225); further: nearly all actives have a fitted effect of over 50% in size
# Settings: VDR-bla HEK293T viability, CellTiter-Glo luminescence, 16 h; series mostly up to 61 µM
# Procedure, shortened: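 Luminescent cell viability (CellTiter-Glo) in VDR-bla HEK 293T cells after 16 h compound exposure at 37C in the presence of 3 nM final 1-alpha,25-dihydroxy vitamin D3.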
row,Compound,outcome
1,[N-]=[N+]=[N-],inactive
2,Cc1[nH]c(=O)n(C(C)(C)C)c(=O)c1Cl,inactive
3,COC(=O)NC(=S)Nc1ccccc1NC(=S)NC(=O)OC,inactive
4,CCCCN(CCCC)SN(C)C(=O)Oc1cccc2c1OC(C)(C)C2,inactive
5,O=[N+]([O-])c1ccccc1,inactive
6,C=CC(N)=O,inactive
7,c1ccc2c(c1)Oc1ccccc1O2,inactive
8,c1ccc(-c2ccccc2)cc1,inactive
9,CCC12COCN1COC2,inactive
10,Clc1ccccc1Cl,inactive
11,CNC(=O)Oc1ccccc1OC(C)C,inactive
12,CC1OC(C)OC(C)O1 (configuration not stated),inactive
13,CCCN(CCC)c1c([N+](=O)[O-])cc(C(F)(F)F)cc1[N+](=O)[O-],inactive
14,COP(N)(=O)SC (configuration not stated),inactive
15,COC(=O)NS(=O)(=O)c1ccc(N)cc1,inactive
16,CN1C(=O)CN=C(c2ccccc2)c2cc(Cl)ccc21,inactive
17,CC(Oc1ccc(Cl)cc1Cl)C(=O)O (configuration not stated),inactive
18,O=C1CCCN1,inactive

row,Compound,outcome
1,CN(N=O)c1ccccc1,inactive
2,Cc1ccc(N)cc1N,inactive
3,Nc1ccc(Br)cc1,inactive
4,OC(O)C(Cl)(Cl)Cl,inactive
5,CCCCN(CC)C(=O)SCCC,inactive
6,C=C(C)CCl,inactive
7,CN(C)CCO,inactive
8,O=c1[nH]c2ccccc2c(=O)o1,inactive
9,CC(C)OC(=O)Nc1ccccc1,inactive
10,CON(C)C(=O)Nc1ccc(Cl)c(Cl)c1,inactive
11,Nc1ccc(Oc2ccc(N)cc2)cc1,inactive
12,O=c1n(Cl)c(=O)n(Cl)c(=O)n1Cl,inactive
13,CCOP(OCC)OCC,inactive
14,Clc1ccc(Cl)cc1,inactive
15,CC(C)(C)OOC(=O)c1ccccc1,inactive
16,COc1ccc2c3c1O[C@H]1[C@@H](O)C=C[C@H]4[C@@H](C2)N(C)CC[C@@]341,inactive
17,CCCC1COC(Cn2cncn2)(c2ccc(Cl)cc2Cl)O1 (configuration not stated),inactive
18,CC(=O)C=C(C)C,inactive

# Experiment: qHTS assay to identify small molecule agonists of the NFkB signaling pathway (AID 1159509; active means well fitted curve in the direction sought with a large enough effect in the signal ratio in the repeat runs, not every such curve was filed as active; the % refers to the signal ratio)
# Settings: NFkB-bla ME-180 cells, beta-lactamase FRET ratio, 5 h; series mostly up to 61 µM
# Procedure, shortened: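 NFkB-bla ME-180 cells carry a beta-lactamase reporter under an NF-kB response element. They were plated overnight, then exposed to compounds for 5 h at 37 C. Read-out is LiveBLAzer FRET after 1.5 hr at room temperature (405 nm excitation; 460/530 nm emission).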
row,Compound,outcome
1,[N-]=[N+]=[N-],inactive
2,Cc1[nH]c(=O)n(C(C)(C)C)c(=O)c1Cl,inactive
3,COC(=O)NC(=S)Nc1ccccc1NC(=S)NC(=O)OC,inactive
4,CCCCN(CCCC)SN(C)C(=O)Oc1cccc2c1OC(C)(C)C2,inactive
5,O=[N+]([O-])c1ccccc1,inactive
6,C=CC(N)=O,inactive
7,c1ccc2c(c1)Oc1ccccc1O2,inactive
8,c1ccc(-c2ccccc2)cc1,inactive
9,CCC12COCN1COC2,inactive
10,Clc1ccccc1Cl,inactive
11,CNC(=O)Oc1ccccc1OC(C)C,inactive
12,CC1OC(C)OC(C)O1 (configuration not stated),inactive
13,CCCN(CCC)c1c([N+](=O)[O-])cc(C(F)(F)F)cc1[N+](=O)[O-],inactive
14,COP(N)(=O)SC (configuration not stated),inactive
15,COC(=O)NS(=O)(=O)c1ccc(N)cc1,inactive
16,CN1C(=O)CN=C(c2ccccc2)c2cc(Cl)ccc21,inactive
17,CC(Oc1ccc(Cl)cc1Cl)C(=O)O (configuration not stated),inactive
18,O=C1CCCN1,inactive

row,Compound,outcome
1,CN(N=O)c1ccccc1,inactive
2,Cc1ccc(N)cc1N,inactive
3,Nc1ccc(Br)cc1,inactive
4,OC(O)C(Cl)(Cl)Cl,inactive
5,CCCCN(CC)C(=O)SCCC,inactive
6,C=C(C)CCl,inactive
7,CN(C)CCO,inactive
8,O=c1[nH]c2ccccc2c(=O)o1,inactive
9,CC(C)OC(=O)Nc1ccccc1,inactive
10,CON(C)C(=O)Nc1ccc(Cl)c(Cl)c1,inactive
11,Nc1ccc(Oc2ccc(N)cc2)cc1,inactive
12,O=c1n(Cl)c(=O)n(Cl)c(=O)n1Cl,inactive
13,CCOP(OCC)OCC,inactive
14,Clc1ccc(Cl)cc1,inactive
15,CC(C)(C)OOC(=O)c1ccccc1,inactive
16,COc1ccc2c3c1O[C@H]1[C@@H](O)C=C[C@H]4[C@@H](C2)N(C)CC[C@@]341,inactive
17,CCCC1COC(Cn2cncn2)(c2ccc(Cl)cc2Cl)O1 (configuration not stated),inactive
18,CC(=O)C=C(C)C,inactive
